GalR3 antagonist – GalR3 antagonists in HEK293 cells, primary screen, cell-based, fluorescence readout | HEK293 GalR3-CNG cAMP membrane potential fluorescence; galR3 body fused to GalR1 C-terminus | Galanin receptor type 3 (Homo sapiens), O60755 | inhibition, % at 3 µM | actives 0.44% (n = 360,000);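 active = inhibition above the screen-wide average plus 3 SD, cut at about 13% in these data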;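 note: forskolin and galanin both at EC90 stimulate the cells; cAMP rise reported by CNG channel membrane potential dye signal; 0% = forskolin plus galanin with DMSO and 100% = forskolin alone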
Target sequence (O60755 1-299 limits assumed): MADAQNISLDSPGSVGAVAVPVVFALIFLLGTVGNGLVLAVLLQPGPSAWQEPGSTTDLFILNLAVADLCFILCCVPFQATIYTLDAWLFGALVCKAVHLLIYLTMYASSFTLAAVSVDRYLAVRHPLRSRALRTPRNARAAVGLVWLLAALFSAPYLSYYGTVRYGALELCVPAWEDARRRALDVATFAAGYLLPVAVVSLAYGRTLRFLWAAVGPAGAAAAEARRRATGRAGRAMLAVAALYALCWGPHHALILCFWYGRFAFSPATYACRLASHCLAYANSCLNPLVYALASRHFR
NR2F2 inh – NR2F2 transcriptional activity inhibitors, primary screen, cell-based, luciferase reporter, HEK293T, luminescence | actives 0.7% (n = 370,000) | AID 686940, 2013 | HEK293T NGFI-A luciferase reporter | inhibition, % at 8.6 µM;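 active = inhibition above a per-plate cutoff, mean inhibition of test wells between control levels plus 3 SD, cut at about 38% in these data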;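 note: cells cotransfected with COUP-TFII expression vector driving the NGFI-A reporter; 0% = median of COUP-TF2 test wells and 100% = reporter-only cells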
Target sequence (P24468 whole entry, looked up): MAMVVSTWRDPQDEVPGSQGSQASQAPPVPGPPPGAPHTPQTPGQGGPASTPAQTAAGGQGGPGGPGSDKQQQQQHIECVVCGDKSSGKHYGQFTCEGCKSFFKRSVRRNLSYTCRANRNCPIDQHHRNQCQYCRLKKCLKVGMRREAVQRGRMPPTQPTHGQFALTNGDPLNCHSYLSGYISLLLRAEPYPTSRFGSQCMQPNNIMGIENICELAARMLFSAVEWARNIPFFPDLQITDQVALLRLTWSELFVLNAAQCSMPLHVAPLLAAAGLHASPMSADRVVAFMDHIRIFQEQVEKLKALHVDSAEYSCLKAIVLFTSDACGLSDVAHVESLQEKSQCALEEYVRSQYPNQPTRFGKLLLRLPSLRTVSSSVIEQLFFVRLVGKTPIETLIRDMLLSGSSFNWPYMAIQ
NR5A2 inv ag – LRH-1 (NR5A2) inverse agonists, primary screen, cell-based, luminescence, HEK293T, StAR-luciferase reporter; Nuclear receptor subfamily 5 group A member 2 (Homo sapiens), O00482; LRH-1 transfected, 24 h; inhibition, % at 3.6 µM; actives 0.13% (n = 360,000); AID 602396, 2012;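 active = inhibition above the mean inhibition of all tested compounds plus 3 SD, cut at about 73% in these data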;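 note: 0% = DMSO wells and 100% = reporter-only cells lacking LRH-1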
SRC1 inh – SRC1 coactivator transcriptional activity inhibitors, primary screen, cell-based, luminescence; inhibition, % at 3.6 µM; HEK293 GAL4-SRC1 luciferase reporter; AID 588354, 2011; actives 0.12% (n = 360,000); Nuclear receptor coactivator 1 (Homo sapiens), Q15788;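 active = inhibition above the campaign mean plus 3 SD, with each screening campaign given its own cutoff, cut at about 60% in these data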;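 note: 0% = DMSO treated cells and 100% = gossypol at 36 µM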
NCOA3 inh – SRC3 coactivator transcriptional activity inhibitors, primary screen, cell-based, luminescence. inhibition, % at 3.6 µM. HEK293 GAL4-SRC3 luciferase reporter. actives 0.17% (n = 360,000). Nuclear receptor coactivator 3 (Homo sapiens), Q9Y6Q9;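 active = inhibition above a per-campaign cutoff, the mean of all compounds plus 3 SD, cut at about 60% in these data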;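 note: 0% = DMSO-treated cells and 100% = gossypol-treated cells at 36 µM; higher means less SRC3-driven luciferase light from the GAL4 reporter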
SRC2 inh – inhibition of GAL4-SRC2 driven luciferase reporter, primary screen, SRC2 inhibitor project, cell-based, luminescence; Nuclear receptor coactivator 2 (Homo sapiens), Q15596; HEK293 GAL4-SRC2 luciferase reporter; actives 0.17% (n = 370,000); inhibition, % at 9 µM;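 active = inhibition above the mean inhibition of all tested compounds plus 3 SD, set per campaign, cut at about 52% in these data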;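 note: 0% = DMSO treated cells and 100% = cells given Gossypol at 36 µM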
Gal4-VP16 ctr – Gal4-VP16 luciferase reporter inhibitors, counter-screen for COUP-TFII antagonist project, cell-based, luminescence, HEK293; shares compounds with NR2F2 inh; inhibition, % at 8.5 µM; actives 25% (n = 2,500); AID 687007, 2013; in the data active = inhibition above about 13%
COUP-TFII conf – NR2F2 transcriptional activity inhibitors, confirmation, cell-based, luciferase reporter, HEK293, triplicate; HEK293 NGFI-A luciferase reporter, luminescence; AID 687008, 2013; shares compounds with NR2F2 inh; inhibition, % at 8.5 µM; actives 45% (n = 2,500);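 active = mean inhibition over three repeats above a set limit taken from the earlier primary screen, cut at about 38% in these data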;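 note: 100% = cells given the luciferase reporter alone without the COUP-TF2 vector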
An asterisk follows results filed as active; . = no result shown; ! = not confirmed by another sample. In the library only some 1.1% were active in any assay of this set; here they are far more common.

SMILES | GalR3 antagonist | NR2F2 inh | NR5A2 inv ag | SRC1 inh | NCOA3 inh | SRC2 inh | Gal4-VP16 ctr | COUP-TFII conf
COC(=O)[C@H]1[C@@H](O)[C@@]2(O)c3c(OC)cc(OC)cc3O[C@@]2(c2ccc(OC)cc2)[C@@H]1c1ccc(F)cc1 | -4 | 84* | . | . | . | 62* | 5 | 65*
c1ccc(OC2CCN(c3ncnc4sccc34)CC2)cc1 | . | 64* | . | . | . | . | -8 | 49*
Cc1cccc(-c2noc(CCC(=O)NCc3ccco3)n2)c1 | -2 | -5 | 3 | 5 | -15 | -2 | . | .
OC[C@H]1O[C@@H](n2cnc3c(Nc4ccccc4)ncnc32)[C@H](O)[C@@H]1O | 2 | -64 | -66 | -135 | -48 | -67 | . | .
S=c1[nH]nc(-c2cc(-c3ccccc3)n[nH]2)n1N=Cc1cccc(Oc2ccccc2)c1 | . | 0 | . | . | . | -19 | . | .
O=C(Nc1ccc2c(c1)Cc1ccccc1-2)NC1CCCCN(Cc2ccc(Cl)cc2)C1=O (stereo not drawn) | . | -10 | . | . | . | 6 | . | .
CN(C)c1ccc(C=C2C=C(c3ccccc3)OC2=O)cc1 | -7 | -21 | -35 | -18 | -14 | 9 | . | .
COc1cc2c(cc1OC)C(c1c(Cl)cccc1Cl)=NCC2 | -5 | 72* | -3 | -32 | -50 | 22 | 12 | 58*
O=C(CSc1nn(-c2ccccc2)c(=S)s1)Nn1cnnc1 | -4 | -3 | 1 | 0 | 15 | -10 | . | .
Cc1ccc(NC(=O)c2cc(S(=O)(=O)NCC3CCCO3)ccc2F)cc1 (stereo not drawn) | -6 | -9 | -14 | -4 | -4 | 2 | . | .
Cc1ccc(-c2cc3onc(-c4ccccc4)c3c(=O)n2C)cc1 | -3 | 43* | 24 | 23 | 19 | 2 | 34* | 72*
C[C@H](CCCCC1(C)OCCO1)CCC(=O)N(c1ccccc1)c1ccccc1 | . | 9 | . | . | . | 11 | . | .
COC(=O)[C@]12C[C@H](CC(=O)NCc3cccc4ccccc34)C(=O)N(Cc3ccccc3)C1=C[C@H](C(C)C)O[C@@H]2C1CC1 | -4 | 6 | . | . | . | 3 | . | .
CCCCNC(=O)N1CCCC1C(=O)Nc1cccc(OC)c1 (stereo not drawn) | . | 3 | . | . | . | 8 | . | .
O=C(NCCc1ccccc1)c1ccc2c(c1)OCCCO2 | -3 | 88* | 78* | 74* | 74* | 88* | 72* | 91*
COc1ccc2cc3c(N)nn(C(=O)c4ccc(F)cc4)c3nc2c1 | -2 | 34 | 20 | 60 | 49 | 31 | . | .
COc1ccc(N=Nc2cc(C)ccc2O)cc1 | -4 | -53 | -140 | -151 | -66 | -67 | . | .
COC(=O)c1c(-c2cccc3ccccc23)csc1NC(=O)Cc1ccc(OC)c(OC)c1 | -1 | 41* | -3 | 3 | 11 | 10 | 2 | 29
C[C@H]1[C@@H](OC(=O)NCCc2ccccc2)CC[C@@]23CCCN2C(=O)CCC[C@@H]13 | . | 2 | . | . | . | . | . | .
O=S(=O)(c1cc(F)ccc1F)N1CCN(c2ncnc3ccccc23)CC1 | -1 | 51* | 18 | 8 | 19 | 23 | 19* | 53*
O=C(Nc1ccc(F)cc1)OCc1cn(Cc2ccccc2)nn1 | . | -9 | . | . | . | -18 | . | .
OC[C@@H]1CN(Cc2ccc(-c3ccccc3)cc2)C[C@H](n2cnc3c(NC4CCC4)ncnc32)O1 | 3 | 69* | 45 | 13 | 7 | 26 | -4 | 45*
COc1ccc(C(=O)Nc2ccc(C)c(S(=O)(=O)N3CCCCCC3)c2)cc1 | -9 | 46* | 7 | 16 | 5 | 7 | 0 | 20
Cc1nn(-c2nc3ccccc3[nH]2)c(=O)c2ccccc12 | -1 | 97* | 73* | 74* | 80* | 85* | 68* | 90*
O=C(NCc1cccnc1)c1c[nH]c2cc3c(cc2c1=O)OCCO3 | -6 | 39* | -15 | -13 | -4 | -44 | -117 | 30
SMILES | GalR3 antagonist | NR2F2 inh | NR5A2 inv ag | SRC1 inh | NCOA3 inh | SRC2 inh | Gal4-VP16 ctr | COUP-TFII conf
COc1cc(/C=N/NC(=O)C(=O)N2CCCCCC2)ccc1O | 4 | 16 | -1 | -2 | -22 | -23 | . | .
CN(Cc1ccccc1)C(=O)c1ccc(NC(=O)Cc2cccc(NC(=O)C3CCCN(C(=O)CCc4ccccc4)C3)c2)cc1 (stereo not drawn) | -5 | 44* | 7 | 8 | 3 | 10 | 2 | 23
O=C(c1ccccc1)N1CCC2CCN(S(=O)(=O)c3ccccc3)CC21 (stereo not drawn) | -6 | 20 | . | . | . | 8 | . | .
CC(C)C[C@H](NC(=O)c1cccs1)C(=O)N1CCC[C@H]1C(=O)NCc1ccccc1 | -6 | -11 | . | . | . | 18 | . | .
COc1ccc(CCNC(=O)c2c(N)[nH]c(C(=O)c3ccccc3)c2-c2ccc(N(C)C)cc2)cc1 | . | 44* | . | . | . | . | -20 | 3
CN1[C@H](Cc2ccccc2)COc2cc(N3CCSCC3)ccc2S1(=O)=O | . | 27 | . | . | . | 5 | . | .
COc1ccc(CC(=O)OCC(=O)NC2CCCC(C)C2C)cc1OC (stereo not drawn) | -5 | 50* | -15 | 8 | -5 | 18 | -3 | 7
COCCNC(=O)c1c(N)[nH]c(C(=O)c2ccc(Br)cc2)c1-c1c(OC)ccc2ccccc12 | . | 4 | . | . | . | . | . | .
CCC(C#Cc1ccccc1)N(C)C(N)=NC(=O)/C=C/c1ccccc1 (stereo not drawn) | . | 0 | . | . | . | . | . | .
Cc1ccc(C)c(N2CCN(C(=O)C3CCN(S(=O)(=O)c4c(C)noc4C)CC3)CC2)c1 | -8 | 53* | 27 | 18 | 2 | 22 | -4 | 33
O=C(c1cc(S(=O)(=O)N2CCN(c3ccccc3)CC2)ccc1Cl)N1CCCC(C(F)(F)F)C1 (stereo not drawn) | -5 | 46* | 31 | 4 | 29 | 33 | 2 | 32
COc1ccc(/C=C2\SC(=O)N(CCCC(=O)Nc3cc(Cl)ccc3C(=O)O)C2=O)cc1 | -5 | 101* | 82* | 78* | 83* | 92* | 89* | 101*
